Screens: PubChem, National Center for Advancing Translational Sciences (NCATS)
Sampled rows, rich in hits. Any-hit rate of the full collection: about 2.2%.
Abeta rescue: qHTS for compounds that reverse cellular toxicity of Amyloid beta (A-beta) peptide in yeast: Primary Screen; 0.063% of 410,000 active; yeast expressing A-beta42, growth rescue, OD600, 48 h; response scale: 0% DMSO, 100% iron-clioquinol control; Potency, µM (series often up to 46.1 µM), actives largely listed as activators; also: nearly all actives have a fitted effect of over 55% in size
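Yeast growth medium received pinned compounds, then yeast cells expressing toxic A-beta were added; plates incubated at 30 C for 48 hr. Growth read as absorbance at 600 nm, normalized to DMSO and equimolar FeCl3 plus clioquinol controls.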
aSyn yeast inh: qHTS of alpha-syn Inhibitors | Yeast expressing alpha-synuclein, growth rescue, BacTiter-Glo, 24 h | Potency, µM (top dose mostly 46.1 µM), without a hit: at the highest dose growth rescue (activation), usual class: activators | 0.14% of 370,000 active | AID 652106, 2013; also: % of control where 0% means no effect; nearly all actives have a fitted effect of over 65% in size
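Screening used galactose-induced yeast with toxic alpha-synuclein levels, exposed to compound for 24 hr at 30 deg C. Cell growth, read with BacTiter-Glo luminescence, gave the measured signal.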
Mito fusion yeast: qHTS Assay for Small Molecule Inhibitors of Mitochondrial Division or Activators of Mitochondrial Fusion. S. cerevisiae fusion-defective mutant growth rescue, CellTiterGlo 48 h. Potency, µM (top dose mostly 46.1 µM), inactives show at the top dose growth rescue (activation), actives largely listed as activators. 0.23% of 320,000 active. AID 485298, 2010; also: % of control where 0% means no effect; nearly all actives have a fitted effect of over 45% in size
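Luminescent cell viability in 1536-well qHTS format served as the measure of rescued growth in ts fusion-mutant S. cerevisiae cultured on non-fermentable YPEG for 48 hours at 37C.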
TDP-43 yeast inh: qHTS of TDP-43 Inhibitors. Potency, µM (highest dose often 46.1 µM), for the others: at the highest dose growth rescue (activation), most hits filed as activators. 1.8% of 410,000 active. TDP-43 expressing yeast growth rescue, BacTiter-Glo, 24 h; also: % of control where 0% means no effect; nearly all actives have a fitted effect of over 50% in size
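Galactose-induced TDP-43 yeast, OD600=0.02, compound pinned; 24 hr, 30 deg C; BacTiter-Glo luminescence for growth. Inhibitors of TDP-43 toxicity read as activators.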
FUS yeast rescue: qHTS for Suppressors of FUS Proteinopathy: Primary screen using FUS-linked yeast assay; AID 1347120, 2019; 0.24% of 390,000 active; Potency, µM (highest dose often 76.6 µM), most hits filed as activators; S. cerevisiae FUS-expressing, growth rescue, OD600, 24 h;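 also: plate controls were DMSO vehicle for no effect and reference control for full effect; nearly all actives have a fitted effect of over 55% in size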
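Yeast expressing FUS under galactose induction, OD 0.005 in 2% galactose medium; compounds in a dilution series, 24 h at 30C. Growth rescue by absorbance at 600 nm; CP55940 positive control, DMSO negative.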
The depositor's hits bear a star; [ ] = remark or other dose. Calls follow the shape of the dose curve; as a rule, active = well fitted curve in the direction sought with a large enough effect; inconclusive = small, poorly fitted or top-dose-only effect, or another doubt; inactive = no such curve, though single readings can be large; an effect the other way counts as inactive or inconclusive. Potency is read from the fitted curve at half-maximal effect.

What do the screens show for `O=C(CSc1c2c(nc3cc(Cl)ccc13)CCCC2)N1CCN(c2ccccc2F)CC1`?
Abeta rescue: inactive; TDP-43 yeast inh: 35.5µM*; FUS yeast rescue: inactive

What do the screens show for `Cc1ccc(NC(=O)O/N=C/c2ccc(F)cc2)cc1`?
Abeta rescue: inactive; aSyn yeast inh: -19.2%; Mito fusion yeast: 1.5%; TDP-43 yeast inh: 6.0%; FUS yeast rescue: inactive

How did CN(C(=O)COc1ncnc2ccccc12)C1CCCCC1 do in these assays?
Abeta rescue: inactive; aSyn yeast inh: 1.4%; TDP-43 yeast inh: -33.5%; FUS yeast rescue: inactive

Results for COc1ccc(C(O)c2nc(/C=C/c3ccc(C(F)(F)F)cc3)cs2)cc1 (stereo not drawn) ?
Abeta rescue: inactive; aSyn yeast inh: inconclusive; TDP-43 yeast inh: inconclusive; FUS yeast rescue: inactive

How did CCC(CC)C(=O)N1CCc2cc(OC)c(OC)cc2C1COc1ccc(C(=O)OC)cc1 (stereo not drawn) do in these assays?
Abeta rescue: inactive; aSyn yeast inh: 1.1%; TDP-43 yeast inh: 28.2µM*; FUS yeast rescue: inconclusive

Results for CCn1cc(C(=O)OCC(=O)Nc2ccccc2OC(F)F)c(=O)c2ccc(C)nc21 ?
Abeta rescue: inactive; aSyn yeast inh: 0.8%; TDP-43 yeast inh: 7.8%; FUS yeast rescue: inactive

Results for Cc1cccc(NC(=O)CO/N=C/c2ccc3c(c2)OCO3)c1 ?
Abeta rescue: inactive; aSyn yeast inh: 3.5%; Mito fusion yeast: 8.5%; TDP-43 yeast inh: 0.2%

How did Cc1cc(C)n(CC(=O)NC2CCCc3c2cnn3-c2ccccc2F)n1 (stereo not drawn) do in these assays?
Abeta rescue: inactive; aSyn yeast inh: 0.9%; Mito fusion yeast: -0.4%; TDP-43 yeast inh: -16.2%; FUS yeast rescue: inactive

Results for C(=Nc1cnc2ccccc2c1)c1ccnc2ccccc12 ?
aSyn yeast inh: 0.7%

What do the screens show for `COc1ccc(C(C)(O)c2nc(/C=C/c3ccccc3)cs2)cc1` (stereo not drawn)?
Abeta rescue: inconclusive; aSyn yeast inh: inconclusive; TDP-43 yeast inh: 35.5µM*; FUS yeast rescue: inactive

What do the screens show for `COc1ccccc1N1CCN(S(=O)(=O)c2c(C)nc3sc(C)c(C)n3c2=O)CC1`?
Abeta rescue: inactive; TDP-43 yeast inh: 17.5%; FUS yeast rescue: inactive

How did CNC(=O)c1sc(-c2cccnc2)nc1C do in these assays?
Abeta rescue: inactive; aSyn yeast inh: 3.2%; Mito fusion yeast: -0.7%; TDP-43 yeast inh: 20.4%; FUS yeast rescue: inactive

Results for Cc1ccc(C2(C)NC(=O)N(CC(=O)Nc3ccccc3N3CCCC3)C2=O)cc1 (stereo not drawn) ?
Abeta rescue: inactive; aSyn yeast inh: 0.3%; Mito fusion yeast: 10.6%; TDP-43 yeast inh: -26.0%; FUS yeast rescue: inactive

What do the screens show for `CC(C)C1C(=O)N(Cc2cn(CCC3OCCO3)nn2)CCS(=O)(=O)N1Cc1ccc(-c2ccc(Cl)cc2)cc1` (stereo not drawn)?
Abeta rescue: inactive; aSyn yeast inh: inconclusive; TDP-43 yeast inh: 35.5µM*; FUS yeast rescue: inconclusive

What do the screens show for `O=C(c1ccc2ccccc2c1)C1CCCN(C(=O)c2noc3c2CCCC3)C1` (stereo not drawn)?
Abeta rescue: inactive; aSyn yeast inh: 4.3%; Mito fusion yeast: 10µM*; TDP-43 yeast inh: 22.8%; FUS yeast rescue: inactive

How did Cc1cc(Nc2nc(Cl)c(Cl)cc2Cl)n(-c2ccccc2)n1 do in these assays?
Abeta rescue: inactive; aSyn yeast inh: 0.4%; Mito fusion yeast: -19.2%; TDP-43 yeast inh: 17.8µM*

What do the screens show for `COc1ccccc1-c1nnc(C2CCN(C(=O)c3cccc(Cl)c3)CC2)o1`?
Abeta rescue: inactive; TDP-43 yeast inh: 20µM*; FUS yeast rescue: inactive

How did COc1ccc(Cl)cc1NC(=O)NCCN1CCCCC1 do in these assays?
Abeta rescue: inactive; aSyn yeast inh: 0.2%; Mito fusion yeast: 6.8%; FUS yeast rescue: inactive

How did CC(C)Nc1nc(NC(C)C)nc(SCCOC(=O)Nc2ccc(Cl)cc2Cl)n1 do in these assays?
Abeta rescue: inactive; aSyn yeast inh: -6.2%; Mito fusion yeast: 9.1%; TDP-43 yeast inh: 15.8µM*

How did COC(=O)c1sccc1S(=O)(=O)N(CC(=O)Nc1cccc(C)c1C)c1ccc(C)c(C)c1 do in these assays?
Abeta rescue: inactive; TDP-43 yeast inh: 7.2%; FUS yeast rescue: inconclusive
